# Laboratory results as given in PubChem BioAssay.
# “And” between values parts separate entries of the source, which are not always exact repeats. Equal entries are not always repeated. Records with an inconclusive call do not appear. For some of these results: Entries with a potency or affinity are not part of this list. Some compounds were tested as several samples or in several runs, with calls that do not always agree. The source made the active and inactive calls. Unless noted, how the calls were made is not given here.
# How the values were obtained:
# [1] = hESC survival regulators, cell-based (AID 493140); details: human embryonic stem cell survival screen; stronger effect = higher value;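 further: cells exposed to compounds for four days before counting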
# [2] = liver-stage malaria parasite growth inhibition, primary screen, cell-based, HepG2, luciferase luminescence, HepG2 viability (AID 624349; in the data active means parasite load remaining mostly below about 12%, no sharp cut-off; inactive means mostly above about 10%;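 further: 100% = mean of DMSO negative control wells on the same plate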); details: P. berghei liver stage in HepG2, luciferase luminescence, concentration not given here; parasite load remaining: stronger effect = lower value; viability: measured here: HepG2 viability without parasites
# [3] = differential killing of epithelial or mesenchymal cells, primary screen, imaging, PC-3E GFP, TEM4-18 mCherry, co-culture (AID 1345086;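 active means compounds killing one labelled cell type while sparing the other, by normalised counts and ratio limits, not self-fluorescent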;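 on all read-outs here: cells exposed to compound for 72 h before imaging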;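 on red/green cell ratio (normalised): normalised mesenchymal count divided by normalised epithelial count so high means epithelial killing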); details: imaging cell counts, at 1 µM; for red/green cell ratio (normalised): actives lie on both sides
# [4] = sensitizers of A549 cells to miR-34 induction, primary screen, imaging, A549 dox-inducible miR-34, nuclei and caspase counts (AID 1347080;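 active means compounds whose cell count with miR-34 switched on is under 0.7 times the count with it off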); details: A549 miR-34 inducible, Hoechst nuclei count, 48 h
# [5] = biological target: NAD(+) hydrolase SARM1 (Homo sapiens) (UniProt Q6SZW1); experiment: SARM1 TIR NADase inhibitors, cell lysate, NAD-Glo luminescence (AID 1508614;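 active means compound whose remaining NAD level is above about 45 nM, limit read from the data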); details: SAM-TIR HEK293T lysate NADase, at 1 µM, stronger effect = higher value
# Sequence of NAD(+) hydrolase SARM1 (Homo sapiens) (Q6SZW1 whole entry, looked up): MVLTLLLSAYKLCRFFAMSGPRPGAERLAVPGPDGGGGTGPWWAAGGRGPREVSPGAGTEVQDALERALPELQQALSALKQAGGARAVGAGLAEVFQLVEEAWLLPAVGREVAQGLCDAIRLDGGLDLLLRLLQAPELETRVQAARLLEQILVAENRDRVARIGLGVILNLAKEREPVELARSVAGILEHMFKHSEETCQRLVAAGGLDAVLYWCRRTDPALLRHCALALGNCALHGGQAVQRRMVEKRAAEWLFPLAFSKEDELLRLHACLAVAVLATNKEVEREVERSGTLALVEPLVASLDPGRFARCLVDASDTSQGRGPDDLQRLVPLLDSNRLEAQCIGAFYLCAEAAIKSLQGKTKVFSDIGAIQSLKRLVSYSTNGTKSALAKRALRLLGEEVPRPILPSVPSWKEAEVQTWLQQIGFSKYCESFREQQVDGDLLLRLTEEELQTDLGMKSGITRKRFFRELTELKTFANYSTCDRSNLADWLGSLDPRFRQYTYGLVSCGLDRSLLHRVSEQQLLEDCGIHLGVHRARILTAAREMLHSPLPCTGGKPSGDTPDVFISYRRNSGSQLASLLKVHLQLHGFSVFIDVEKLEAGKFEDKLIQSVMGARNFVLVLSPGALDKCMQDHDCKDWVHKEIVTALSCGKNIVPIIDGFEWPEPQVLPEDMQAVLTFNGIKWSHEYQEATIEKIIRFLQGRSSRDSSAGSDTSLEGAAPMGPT
# [6] = tested on: Aerobactin synthetase IucA (Klebsiella pneumoniae); experiment: IucA aerobactin synthetase inhibitors, biochemical, Tocris library, absorbance (AID 1345561); details: purified IucA enzyme assay, absorbance (OD) read-out; stronger effect = lower value; concentration not given here;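 further: 100% = enzyme without compound and 0% = no enzyme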
# [7] = tested on: Aerobactin synthetase IucA (Klebsiella pneumoniae hvKP1); experiment: Biochemical IucA enzyme inhibition primary screen of the Spectrum library (AID 1346200); details: malachite green pyrophosphate, A620, at 8 µM, stronger effect = lower value;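 further: 100% = wells without compound and 0% = wells lacking enzyme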
# [8] = biological target: Mitogen-activated protein kinase 7 (Homo sapiens) (UniProt Q13164); experiment: ERK5 transactivation activators in reporter cells, primary screen, cell-based, HTS (AID 1508626;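 active means luciferase signal above three times the same-plate solvent-only control wells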;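 further: luciferase driven by Gal4-ERK5 fusion binding five Gal4 sites before minimal TATA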); details: HeLa Gal4-ERK5 transactivation, 18 h, at 5 µM, stronger effect = higher value
# Sequence of Mitogen-activated protein kinase 7 (Homo sapiens) (Q13164 whole entry, looked up, the tested form may be a part): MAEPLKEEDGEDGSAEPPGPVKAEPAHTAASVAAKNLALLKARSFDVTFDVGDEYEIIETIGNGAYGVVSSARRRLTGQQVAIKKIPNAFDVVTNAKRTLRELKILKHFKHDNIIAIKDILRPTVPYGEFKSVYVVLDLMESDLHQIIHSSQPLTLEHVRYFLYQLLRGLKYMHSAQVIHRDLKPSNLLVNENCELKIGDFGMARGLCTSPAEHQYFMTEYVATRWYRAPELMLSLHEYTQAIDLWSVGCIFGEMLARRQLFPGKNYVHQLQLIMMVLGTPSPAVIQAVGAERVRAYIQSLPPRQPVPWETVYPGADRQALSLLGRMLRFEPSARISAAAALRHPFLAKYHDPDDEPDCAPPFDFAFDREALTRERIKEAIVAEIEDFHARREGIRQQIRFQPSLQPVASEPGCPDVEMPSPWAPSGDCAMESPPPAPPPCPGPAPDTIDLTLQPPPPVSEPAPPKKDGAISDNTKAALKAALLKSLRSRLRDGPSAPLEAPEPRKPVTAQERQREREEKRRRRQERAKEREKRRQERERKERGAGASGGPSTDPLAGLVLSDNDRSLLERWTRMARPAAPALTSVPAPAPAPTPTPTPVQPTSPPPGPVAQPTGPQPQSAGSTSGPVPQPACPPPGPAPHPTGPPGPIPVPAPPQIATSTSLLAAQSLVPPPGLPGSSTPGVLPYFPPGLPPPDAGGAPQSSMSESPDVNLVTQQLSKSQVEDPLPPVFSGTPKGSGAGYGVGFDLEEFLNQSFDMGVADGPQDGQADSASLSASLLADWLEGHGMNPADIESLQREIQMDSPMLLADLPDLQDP
# [9] = viability rescue of complex I mutant cybrids, primary screen, cell-based, galactose medium, ATP luminescence (AID 1645843;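 active means z-score of at least 1.8 in each of two replicates, scored against plate mean and spread of sample wells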;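 further: positive z means more ATP and so rescue of galactose-driven cybrid death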); details: complex I mutant cybrid cells, 72 h, stronger effect = higher value
# [10] = circadian clock period modulators, cell-based, LOPAC library, luminescence reporter (AID 2774); details: circadian reporter cells, at 7 µM, actives lie on both sides;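 further: values are relative to mean of DMSO wells on each plate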
# [11] = tested on: Hepatitis C virus NS3 helicase; experiment: HCV NS3 helicase inhibitors, primary screen, biochemical, fluorescence polarization, LOPAC1280 library (AID 687035; in the data active means inhibition above about 37%); details: Purified HCV NS3 helicase, Cy5-dT15 ssDNA binding fluorescence polarization; stronger effect = higher value; concentration not given here
# [12] = Cy5 fluorescence quenching or enhancement artefacts, artefact control for HCV NS3 helicase inhibitor project, biochemical, LOPAC1280 (AID 687037); details: Cy5-DNA-NS3h complex fluorescence interference counterscreen
# [13] = tested on: Aerobactin synthetase IucA (Klebsiella pneumoniae, hypervirulent); experiment: IucA enzyme inhibition, biochemical, LOPAC library, absorbance readout (AID 1346212); details: IucA enzyme assay, absorbance (OD) readout; stronger effect = lower value; concentration not given here;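 further: 100% = no compound wells and 0% = no enzyme wells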
# [14] = phospholipid biosynthesis inhibitors in animal cells, primary screen, cell-based, LOPAC library, screen 4 (AID 1347384); details: phospholipid biosynthesis inhibition screen, at 10 µM
# [15] = growth inhibition of DIPG glioma cells, dose response, cell-based, JHH-DIPG-1, MIPE4.0, CellTiter-Glo, qHTS (AID 1347062; cut-off not given, nearly all actives have AC50 up to about 27 µM;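 on AC50: cells exposed to compound for two days before readout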); details: JHH-DIPG-1 viability, CellTiter-Glo ATP luminescence
# [16] = growth inhibition of DIPG glioma cells, dose response, cell-based, SU-DIPG-IV, MIPE4.0, CellTiter-Glo, qHTS (AID 1347063; cut-off not given, nearly all actives have AC50 up to about 30 µM;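 further: compound exposure lasted 48 hours before the viability readout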); details: SU-DIPG-IV viability, CellTiter-Glo ATP luminescence
# [17] = SU-DIPG-VI glioma cell viability, MIPE4.0 library, CellTiter-Glo luminescence, qHTS (AID 1347066; cut-off not given, nearly all actives have AC50 up to about 30 µM;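 further: cells exposed to compound for 48 hours before readout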); details: CellTiter-Glo ATP luminescence
# [18] = survival rescue of mitochondrial mutant cells in low glucose, primary screen, MELAS cybrids, Rieske KO mouse fibroblasts, CellTiter-Glo (AID 1508586;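 active means mean z-score across replicates of 1.96 or higher in either the MELAS or the Rieske mutant cell line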;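 further: z relative to plate mean and SD of compound and empty wells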)
# [19] = inhibitors of Cryptococcus chitosan production, flow cytometry, Cibacron Brilliant Red staining (AID 1347148); details: Cryptococcus neoformans chitosan, stronger effect = lower value; at 10 µM unless noted;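 further: compound exposure lasted three days at 37 degrees C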
# [20] = polyglutamine-triggered caspase-3 activation inhibitors, cell-based (AID 1583); details: polyglutamine-induced caspase-3 activation, cell assay; stronger effect = higher value;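 tested at 10 µM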
# [21] = suppressors of polyQ aggregation in yeast, 75Q-TubU reporter (AID 1593); details: Yeast 75Q polyglutamine aggregation reporter
# [22] = rescue of polyQ-huntingtin neuronal dysfunction in worms, whole organism, C. elegans mechanosensory neurons, N-terminal huntingtin (AID 1599); details: touch response, stronger effect = higher value
# [23] = inhibitors of mitochondrial cytochrome c release, biochemical, purified mitochondria (AID 1603); details: stronger effect = lower value;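 further: mouse liver mitochondria challenged with calcium chloride; signal normalized to the plate average as 100%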
# [24] = inhibitors of polyQ protein aggregation (AID 1604); details: polyglutamine-induced protein aggregation inhibition assay; stronger effect = higher value; tested at 2.5 µM
# [25] = enhancers of glutamate uptake in motor neurons, MN-1 cell line (AID 1612); details: MN-1 motor neuron cells, stronger effect = higher value;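 further: tested at 1 µM final; 0% = mean of DMSO vehicle wells on each plate; positive means more glutamate uptake than control and negative means less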
# [26] = suppressors of polyglutamine aggregation in yeast, 75Q-TubH (AID 1616); details: S. cerevisiae 75Q-TubH polyglutamine aggregation suppression; stronger effect = higher value
# [27] = reducers of polyQ inclusions in PC12 cells, cell-based, NGF-treated PC12, GFPQ80 (AID 1614); details: PC12 NGF-treated GFP-polyQ80 inclusion reduction;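 further: lower means fewer inclusions and 0 means no inclusions at all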
# [28] = measured here: epithelial PC-3E GFP cell survival
# [29] = measured here: mesenchymal TEM4-18 mCherry cell survival
# [30] = measured here: relative caspase fold change +Dox/-Dox
# [31] = measured here: total cells with miR-34 induction, stronger effect = lower value
# [32] = measured here: total cells without miR-34 induction
# [33] = counts scaled to control wells, 1 = unselective
# [34] = stronger effect = lower value, cell number ratio, induced over uninduced
structure (smiles),measurement,setting,value
CCNC1(c2cccs2)CCCCC1=O (configuration not stated),survival,[1],13.6 (inactive)
same,parasite load remaining,[2],136% (inactive)
same,viability,[2],77%
same,red/green cell ratio (normalised),[3],0.77 (inactive)
same,normalised cell number,[3]; [28],1.37
same,normalised cell number,[3]; [29],1.05
same,fold change,[4]; stronger effect = lower value,0.914 (inactive)
same,fold change,[4]; [30],0.59
same,cell count,[4]; [31],8750
same,cell count,[4]; [32],9570
same,remaining NAD,[5],10 nM (inactive)
CCCCCCCCCCNCCC (tested in a mixture with another compound),parasite load remaining,[2],23% (inactive)
same,viability,[2],92.6%
same,red/green cell ratio (normalised),[3]; [33],0.92 (inactive)
same,normalised cell number,[3]; [28],1.01
same,normalised cell number,[3]; [29],0.93
same,fold change,[4]; [34],0.945 (inactive)
same,fold change,[4]; [30],1.32
same,cell count,[4]; [31],11300
same,cell count,[4]; [32],11900
O1[As]2O[As]3O[As]1O[As](O2)O3,parasite load remaining,[2],61.8% (inactive)
same,viability,[2],103%
same,red/green cell ratio (normalised),[3],0.77 (inactive)
same,normalised cell number,[3]; [28],1.19
same,normalised cell number,[3]; [29],0.92
same,fold change,[4]; stronger effect = lower value,0.844 (inactive)
same,fold change,[4]; [30],2.16
same,cell count,[4]; [31],11700
same,cell count,[4]; [32],13900
Cc1ccc(C[N+](C)(C)C)o1,remaining activity,[6],126% (inactive)
same,activity remaining,[7],106% (inactive)
same,fold change,[4]; [34],0.971 (inactive)
same,fold change,[4]; [30],0.883
same,cell count,[4]; [31],9440
same,cell count,[4]; [32],9720
same,luciferase signal,[8],100 AU (inactive)
same,z-score,[9],0.545 (inactive)
NCc1cc(=O)[nH]o1,period change,[10],-0.1 h (inactive)
same,inhibition,[11],-3% (inactive)
same,fluorescence ratio (interference),[12],1 (inactive)
same,remaining activity,[6],112% (inactive)
same,remaining activity,[13],89% (inactive)
same,fold change,[4]; stronger effect = lower value,0.974 (inactive)
same,fold change,[4]; [34],0.899 (inactive)
same,fold change,[4]; [30],1.71 and 1.62
same,cell count,[4]; [31],10400 and 8970
same,cell count,[4]; [32],10700 and 9980
same,outcome,[14],inactive
same,z-score,[9],0.465 (inactive) and -0.045 (inactive)
CC1=NN=C(c2ccc(N)cc2)c2cc3c(cc2C1)OCO3,period change,[10],0.095 h (inactive)
same,inhibition,[11],3% (inactive)
same,fluorescence ratio (interference),[12],1 (inactive)
same,remaining activity,[6],114% (inactive)
same,remaining activity,[13],78.1% (inactive)
same,outcome,[15],inactive
same,outcome,[16],inactive
same,outcome,[17],inactive
same,fold change,[4]; stronger effect = lower value,1.05 (inactive) and 1 (inactive)
same,fold change,[4]; [30],0.665 and 1.11
same,cell count,[4]; [31],10000 and 7840
same,cell count,[4]; [32],9520 and 7820
same,outcome,[14],inactive
same,z-score,[9],0.825 (inactive) and 4.29 (active)
c1ccc(CCCN2CCN(CCOC(c3ccccc3)c3ccccc3)CC2)cc1,period change,[10],-0.025 h (inactive)
same,inhibition,[11],0% (inactive)
same,fluorescence ratio (interference),[12],1 (inactive)
same,remaining activity,[6],117% (inactive)
same,remaining activity,[13],104% (inactive)
same,AC50,[15],20.9 µM (active)
same,AC50,[16],23.5 µM (active)
same,fold change,[4]; stronger effect = lower value,1.21 (inactive) and 0.966 (inactive)
same,fold change,[4]; [30],1.16 and 0.645
same,cell count,[4]; [31],3120 and 2750
same,cell count,[4]; [32],2580 and 2850
same,outcome,[14],inactive
same,z-score,[9],-1.04 (inactive) and -1.21 (inactive)
S=C(NC1CCCCC1)N1CCC(c2cnc[nH]2)CC1,period change,[10],-1.93 h (inactive)
same,inhibition,[11],-3% (inactive)
same,fluorescence ratio (interference),[12],0.9 (inactive)
same,remaining activity,[6],89.7% (inactive)
same,remaining activity,[13],99.4% (inactive)
same,fold change,[4]; stronger effect = lower value,0.921 (inactive)
same,fold change,[4]; [34],0.93 (inactive)
same,fold change,[4]; [30],1.06 and 0.678
same,cell count,[4]; [31],8920 and 7940
same,cell count,[4]; [32],9690 and 8540
same,outcome,[14],inactive
same,z-score,"[18]; MELAS cybrid survival, CellTiter-Glo 48 h, stronger effect = higher value",0.603 (inactive)
same,z-score,"[18]; Rieske KO mouse fibroblast survival, CellTiter-Glo 72 h",0.478
same,z-score,[9],-0.46 (inactive) and -0.595 (inactive)
O=C(Cc1ccc(Cl)c(Cl)c1)N1CCCCC1CN1CCCC1 (configuration not stated),period change,[10],-0.135 h (inactive)
same,inhibition,[11],-2% (inactive)
same,fluorescence ratio (interference),[12],0.9 (inactive)
same,remaining activity,[6],106% (inactive)
same,remaining activity,[13],90.2% (inactive)
same,fold change,[4]; stronger effect = lower value,1.01 (inactive) and 0.956 (inactive)
same,fold change,[4]; [30],1.27 and 0.734
same,cell count,[4]; [31],9780 and 8020
same,cell count,[4]; [32],9720 and 8380
same,outcome,[14],inactive
same,z-score,[9],0.175 (inactive) and -0.475 (inactive)
c1ccc2c(c1)[I+]c1ccccc1-2,period change,[10],-1.22 h (inactive)
same,inhibition,[11],-5% (inactive)
same,fluorescence ratio (interference),[12],1 (inactive)
same,remaining activity,[6],106% (inactive)
same,remaining activity,[13],103% (inactive)
same,fold change,[4]; stronger effect = lower value,1.1 (inactive) and 0.717 (inactive) and 0.928 (inactive)
same,fold change,[4]; [30],1.26 and 1.66 and 0.513
same,cell count,[4]; [31],1170 and 692 and 1240
same,cell count,[4]; [32],1070 and 966 and 1340
same,fold fluorescence,[19],9.07 [at 179.1 µM] (inactive)
same,outcome,[14],active
same,z-score,[9],-1.03 (inactive) and -1.25 (inactive)
C[C@]12CC[C@H](OC3OC(O)C(O)C(O)C3O)C=C1CCC1C2CC[C@]2(C)[C@@H](c3ccc(=O)oc3)CC[C@]12O (some centres not stated),parasite load remaining,[2],-0.075% (inactive)
same,viability,[2],22.8%
same,red/green cell ratio (normalised),[3]; [33],0.18 (inactive)
same,normalised cell number,[3]; [28],0.18
same,normalised cell number,[3]; [29],0.03
same,fold change,[4]; [34],0.742 (inactive)
same,fold change,[4]; [30],0.885
same,cell count,[4]; [31],150
same,cell count,[4]; [32],202
C[C@]12CCC(=O)C=C1CCC1C2CC[C@@]2(C)C1CC[C@@H]2O (some centres not stated),inhibition,[20],-4.21%
same,score,[21],-1.11
same,rescue above control,[22],4.25
same,cytochrome c release ratio,[23],1.03
same,inhibition of aggregation,[24],-1.96%
same,glutamate uptake change,[25],18.8%
same,aggregation suppression score,[26],-0.43
same,parasite load remaining,[2],68.4% (inactive)
same,viability,[2],110%
same,red/green cell ratio (normalised),[3],1.12 (inactive)
same,normalised cell number,[3]; [28],0.76
same,normalised cell number,[3]; [29],0.85
same,fold change,[4]; stronger effect = lower value,0.943 (inactive)
same,fold change,[4]; [30],2.07
same,cell count,[4]; [31],10700
same,cell count,[4]; [32],11300
C[N+](C)(C)CC#CCN1CCCC1=O,inhibition,[20],23.8%
same,score,[21],1.29
same,rescue above control,[22],8.8
same,cytochrome c release ratio,[23],1.02
same,inhibition of aggregation,[24],53.5%
same,glutamate uptake change,[25],7.8%
same,inclusion score,[27],2
same,aggregation suppression score,[26],1.08
same,period change,[10],-0.1 h (inactive)
same,inhibition,[11],-1% (inactive)
same,fluorescence ratio (interference),[12],1 (inactive)
same,remaining activity,[6],124% (inactive)
same,remaining activity,[13],112% (inactive)
same,fold change,[4]; stronger effect = lower value,1.08 (inactive) and 0.881 (inactive)
same,fold change,[4]; [30],1.78 and 1.33
same,cell count,[4]; [31],9690 and 9120
same,cell count,[4]; [32],8970 and 10300
same,outcome,[14],inactive
same,z-score,[9],0.5 (inactive) and 0.575 (inactive)
